Reference: PubChem BioAssay AID504429 (National Center for Advancing Translational Sciences (NCATS), 2011)
Some of the results follow. Activity calls are given as the source filed them.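 The calls were made as follows: active = compounds whose dose response shows an inhibitor phenotype against the kinase Dyrk1b; inactive = compounds showing no inhibitor phenotype.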

The molecules below were run against Dual specificity tyrosine-phosphorylation-regulated kinase 1B (Homo sapiens) (UniProt Q9Y463) (assay: Kinase Inhibition Study on Inhibitors of Dyrk1b (Reaction Biology data)). Settings: Recombinant Dyrk1b kinase assay, 10 uM ATP.
Sequence of Dual specificity tyrosine-phosphorylation-regulated kinase 1B (Homo sapiens) (Q9Y463 whole entry, looked up, canonical isoform): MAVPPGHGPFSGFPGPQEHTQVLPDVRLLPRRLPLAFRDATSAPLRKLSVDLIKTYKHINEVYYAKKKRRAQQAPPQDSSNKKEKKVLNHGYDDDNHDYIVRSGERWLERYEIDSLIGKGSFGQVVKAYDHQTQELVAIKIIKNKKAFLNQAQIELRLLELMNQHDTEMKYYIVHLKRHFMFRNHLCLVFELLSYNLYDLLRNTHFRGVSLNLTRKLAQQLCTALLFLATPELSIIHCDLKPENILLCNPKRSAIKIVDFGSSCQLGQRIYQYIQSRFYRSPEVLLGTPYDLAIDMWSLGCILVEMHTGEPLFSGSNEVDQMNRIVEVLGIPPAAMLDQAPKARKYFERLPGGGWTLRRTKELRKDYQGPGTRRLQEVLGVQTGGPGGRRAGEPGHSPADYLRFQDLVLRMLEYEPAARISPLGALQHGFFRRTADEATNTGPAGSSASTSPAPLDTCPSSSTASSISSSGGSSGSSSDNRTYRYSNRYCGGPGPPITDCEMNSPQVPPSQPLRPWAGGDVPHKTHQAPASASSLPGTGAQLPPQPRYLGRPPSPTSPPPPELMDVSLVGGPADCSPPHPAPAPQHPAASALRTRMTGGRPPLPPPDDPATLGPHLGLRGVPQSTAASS
Excerpt: NIH Molecular Libraries Probe Production Centers Network [MLPCN] NIH Chemical Genomics Center [NCGC] MLPCN Grant: 1R03MH084827-01 Assay Submitter (PI): Tom Misteli NCGC Assay Overview: Alternative splicing of pre-mRNAs plays a major role in the regulation of eukaryotic gene expression. Alternative splicing is now thought to be one of the primary reasons for the complexity of higher organisms leading to an average of three protein isoforms per gene. Aberrant splicing can lead to a number of diseases and is known to play a role in rare genetic diseases such as progeria syndrome. Hutchinson-Gilford Progeria Syndrome (HGPS) is a pediatric premature aging disease caused by a spontaneous mutation in the lamin A/C (LMNA) gene due to a single point mutation in the lamin A gene effecting 1 in 4 million people. To identify both specific splicing modulators of the lamin A gene as well as general splicing modulators, a cell-based HTS assay was developed using a minigene reporter system (AIDs, 1459 & 1487). […] The Clk family is part of the CMGC group of protein kinases which includes Dyrks and are essential kinases found in all eukaryotes. […] This AID is to summarize the activity of these analogs in Dyrk1b.
All kinase reactions were performed using 10 uM ATP in the assay. 100% activity was taken from kinase reactions with DMSO alone (the vehicle used for compound stock solutions).
In the case of `c1nc(N2CCOCC2)c2cc(-c3ccc4c(c3)OCO4)ccc2n1`, the Potency is reported as 5.22 µM (active).
In the case of `CN(Cc1cncn1C)c1ncnc2ccc(-c3ccc4c(c3)OCO4)cc12`, the Potency is reported as 15 µM (active).
`CC(Nc1ncnc2ccc(-c3ccc4c(c3)OCO4)cc12)c1ccco1` (stereo not drawn) was tested, and the Potency was 8.14 µM (active).
